Six compounds from PubChem BioAssay (EPA / NIEHS) can be followed below.

Each structure is given as a SMILES string. The source made the active and inactive calls. How the source made its calls: active means hit-call score of the fitted dose curve at least 0.9, where 1 is the maximum; inactive means score below 0.9.

What all share (conditions): mRNA level, 48 h; actives raise or lower the signal
Read-out in assay [1]: ABC Transporter (ABCC2), ABCC2 (gene 1244)
In words: LTEA_HepaRG_ABCC2: Life Technologies and Expression Analysis (LTEA) Assay for ABC Transporter (ABCC2) using HepaRG (AID 2283464). Put shortly: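 qRT-PCR (TaqMan, Fluidigm array) read-out of ABCC2 mRNA, normalized to three housekeeping genes. Differentiated HepaRG cells were treated 48 h in serum-free induction medium with 8-point half-log series from 100 uM in 0.5% DMSO; curves fitted bidirectionally relative to DMSO.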

Read-out in assay [2]: Broad substrate specificity ATP-binding cassette transporter ABCG2 (Homo sapiens) (UniProt Q9UNQ0)
In words: LTEA_HepaRG_ABCG2: Life Technologies and Expression Analysis (LTEA) Assay for ABC Transporter (ABCG2) using HepaRG (AID 2283465). Put shortly: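 ABCG2 transcript was quantified by TaqMan qRT-PCR against three housekeeping genes in HepaRG cells. Cells were treated in duplicate for 48 h across an 8-point half-log series up to 100 uM, with 0.5% DMSO vehicle. Gain or loss versus DMSO was fit.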

Read-out in assay [3]: ATP-citrate lyase (ACLY), ACLY (gene 47)
In words: LTEA_HepaRG_ACLY: Life Technologies and Expression Analysis (LTEA) Assay for ATP-citrate lyase (ACLY) using HepaRG (AID 2283466). Put shortly:
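ACLY mRNA quantified by qRT-PCR on Fluidigm arrays against three housekeeping genes, after 48 h chemical treatment of HepaRG cells (top concentration 100 uM, half-log steps, 0.5% DMSO vehicle). Up- or down-regulation fitted relative to DMSO.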

Read-out in assay [4]: Peroxisomal acyl-coenzyme A oxidase 1 (ACOX1) gene, ACOX1 (gene 51)
In words: LTEA_HepaRG_ACOX1: Life Technologies and Expression Analysis (LTEA) Assay for Peroxisomal acyl-coenzyme A oxidase 1 (ACOX1) gene using HepaRG (AID 2283467). The method, boiled down:
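ACOX1 transcript levels were quantified by TaqMan qRT-PCR against three housekeeping genes after 48 h chemical exposure of differentiated human HepaRG cells. Exposure used eight half-log steps topping at 100 uM, 0.5% DMSO vehicle, in duplicate. Bidirectional curve fits were made relative to DMSO.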

Read-out in assay [5]: Alkaline Phosphatase, Placental (ALPP) gene, ALPP (gene 250)
In words: LTEA_HepaRG_ALPP: Life Technologies and Expression Analysis (LTEA) Assay for Alkaline Phosphatase, Placental (ALPP) gene using HepaRG (AID 2283468). Put shortly: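 qRT-PCR readout of ALPP mRNA (Fluidigm TaqMan), normalized to ACTB/GAPDH/POLR2A, after 48 h chemical exposure of HepaRG cells; 8-point half-log series, top 100 uM, 0.5% DMSO vehicle. Bidirectional curve fit versus DMSO baseline.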

Read-out in assay [6]: Bcl-2 (BAD) gene, BAD (gene 572)
As to the kind of experiment: LTEA_HepaRG_BAD: Life Technologies and Expression Analysis (LTEA) Assay for Bcl-2 (BAD) gene using HepaRG (AID 2283469). The method, boiled down:
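Read-out: qRT-PCR of BAD mRNA, normalized to three housekeeping genes. Human HepaRG cultures got 48 h chemical exposure in 0.5% DMSO, duplicate eight-point half-log series topping at 100 uM. Gain or loss of signal fitted versus DMSO vehicle.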

Read-out in assay [7]: Bcl-2 (BAX) gene, BAX (gene 581)
In words: LTEA_HepaRG_BAX: Life Technologies and Expression Analysis (LTEA) Assay for Bcl-2 (BAX) gene using HepaRG (AID 2283470). Put shortly: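 Cells were thawed, plated for 48 h, moved to serum-free induction medium and dosed for 48 h (highest concentration 100 uM, half-log steps, 0.5% DMSO). Total RNA was then analysed for BAX expression by qRT-PCR.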

Read-out in assay [8]: adenosine kinase (ADK) gene, ADK (gene 132)
As to the kind of experiment: LTEA_HepaRG_ADK: Life Technologies and Expression Analysis (LTEA) Assay for adenosine kinase (ADK) gene using HepaRG (AID 2283471). The method, boiled down: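 Read-out is ADK transcript level measured by qRT-PCR and normalised to three housekeeping genes. Cells are human HepaRG, dosed for 48 h at up to 100 uM in 0.5% DMSO. Gain or loss of signal is fitted against DMSO controls.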

Read-out in assay [9]: Alpha-fetoprotein (AFP) gene, AFP (gene 174)
As to the kind of experiment: LTEA_HepaRG_AFP: Life Technologies and Expression Analysis (LTEA) Assay for Alpha-fetoprotein (AFP) gene using HepaRG (AID 2283472). The method, boiled down:
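Chemicals were tested on differentiated HepaRG cells for 48 hours at eight concentrations up to 100 uM, with 0.5% DMSO as vehicle. AFP expression was then quantified by qRT-PCR and analyzed for gain or loss relative to DMSO.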

Read-out in assay [10]: BCL2L11 (gene 10018)
As to the kind of experiment: LTEA_HepaRG_BCL2L11: Life Technologies and Expression Analysis (LTEA) Assay for Bcl-2 (BCL2L11) gene using HepaRG (AID 2283473). Put shortly: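 HepaRG, 48 h exposure, 8-pt half-log series from 100 uM in 0.5% DMSO, duplicates; qRT-PCR (Fluidigm TaqMan) for BCL2L11, housekeeping-normalized; bidirectional curve fit relative to DMSO baseline.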

Read-out in assay [11]: Apolipoprotein A-V (APOA5) gene, APOA5 (gene 116519)
As to the kind of experiment: LTEA_HepaRG_APOA5: Life Technologies and Expression Analysis (LTEA) Assay for Apolipoprotein A-V (APOA5) gene using HepaRG (AID 2283474). Put shortly:
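HepaRG, 48 h chemical exposure in serum-free induction medium, 8-pt half-log series (top 100 uM), 0.5% DMSO vehicle, duplicates. Readout: APOA5 mRNA by qRT-PCR, housekeeping-normalized; bidirectional fit vs DMSO baseline.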

Read-out in assay [12]: Apoptosis regulator Bcl-2 (Homo sapiens) (UniProt P10415)
In words: LTEA_HepaRG_BCL2: Life Technologies and Expression Analysis (LTEA) Assay for Bcl-2 gene using HepaRG (AID 2283475). Put shortly: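 Plated human HepaRG cells are exposed to test chemicals for 48 h across eight concentrations from 100 uM downward in half-log steps (0.5% DMSO). BCL2 expression is then measured by qRT-PCR with housekeeping normalisation and fitted bidirectionally against vehicle.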

Read-out in assay [13]: Caspase-3 (Homo sapiens) (UniProt P42574)
As to the kind of experiment: LTEA_HepaRG_CASP3: Life Technologies and Expression Analysis (LTEA) Assay for cysteine-aspartic acid protease (CASP3) using HepaRG (AID 2283477). The method, boiled down:
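HepaRG, 48 h exposure, 8 conc. (top 100 uM, half-log steps, duplicate), 0.5% DMSO vehicle; qRT-PCR of CASP3 transcript, housekeeping-normalised (ACTB/GAPDH/POLR2A); bidirectional curve fit vs DMSO baseline.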

Read-out in assay [14]: Cytochrome P450 (CYP24A1), CYP24A1 (gene 1591)
In words: LTEA_HepaRG_CYP24A1: Life Technologies and Expression Analysis (LTEA) Assay for Cytochrome P450 (CYP24A1) using HepaRG (AID 2283478). Put shortly: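 qRT-PCR read-out: CYP24A1 transcript levels normalized to three housekeeping genes, bidirectional curve fits against 0.5% DMSO baseline. Human HepaRG cells treated 48 h with chemicals at eight concentrations from 100 uM in half-log steps.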

Read-out in assay [15]: Cytochrome P450 (CYP1A2), CYP1A2 (gene 1544)
In words: LTEA_HepaRG_CYP1A2: Life Technologies and Expression Analysis (LTEA) Assay for Cytochrome P450 (CYP1A2) using HepaRG (AID 2283479). Put shortly: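 HepaRG, 48 h exposure, top 100 uM, half-log 8-pt, 0.5% DMSO vehicle, duplicates. Readout: TaqMan qRT-PCR of CYP1A2 mRNA, housekeeping-normalized (ACTB/GAPDH/POLR2A). Gain/loss fit relative to DMSO baseline.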

Read-out in assay [16]: Cytochrome P450 (CYP2B6), CYP2B6 (gene 1555)
As to the kind of experiment: LTEA_HepaRG_CYP2B6: Life Technologies and Expression Analysis (LTEA) Assay for Cytochrome P450 (CYP2B6) using HepaRG (AID 2283481). The method, boiled down:
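Read-out is CYP2B6 mRNA by TaqMan qRT-PCR, normalized to three housekeeping genes and fitted bidirectionally against 0.5% DMSO baseline. Human HepaRG cells received test chemicals for 48 h, top concentration 100 uM, half-log dilutions.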

Read-out in assay [17]: Cytochrome P450 2C19 (Homo sapiens) (UniProt P33261)
As to the kind of experiment: LTEA_HepaRG_CYP2C19: Life Technologies and Expression Analysis (LTEA) Assay for CYP2C19 using HepaRG (AID 2283482). Put shortly: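 HepaRG, 48 h chemical exposure, 8-pt half-log series from 100 uM in 0.5% DMSO, duplicates. Readout: CYP2C19 mRNA by TaqMan qRT-PCR, housekeeping-normalized. Bidirectional fit vs DMSO baseline; phenobarbital 1mM as induction control.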

Read-out in assay [18]: CYP2C8 (gene 1558)
In words: LTEA_HepaRG_CYP2C8: Life Technologies and Expression Analysis (LTEA) Assay for CYP2C8 using HepaRG (AID 2283483). The method, boiled down: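 CYP2C8 expression measured by TaqMan qRT-PCR and normalized to three housekeeping genes. HepaRG cultures were treated for 48 h with an eight-point half-log series topping at 100 uM, vehicle 0.5% DMSO, duplicates; fitted both directions against DMSO.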

Read-out in assay [19]: Bcl-2 (BID) gene, BID (gene 637)
In words: LTEA_HepaRG_BID: Life Technologies and Expression Analysis (LTEA) Assay for Bcl-2 (BID) gene using HepaRG (AID 2283476). Put shortly: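 Cells are plated, cultured 48 h, switched to serum-free induction medium, then dosed 48 h (100 uM top, half-log steps, 0.5% DMSO). RNA is isolated and BID expression read by qRT-PCR.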

Read-out in assay [20]: cysteine-aspartic acid protease (CASP8), CASP8 (gene 841)
As to the kind of experiment: LTEA_HepaRG_CASP8: Life Technologies and Expression Analysis (LTEA) Assay for cysteine-aspartic acid protease (CASP8) using HepaRG (AID 2283480). Put shortly: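 CASP8 transcript measured by TaqMan qRT-PCR with ACTB/GAPDH/POLR2A normalization, after 48 h chemical exposure of HepaRG cells in serum-free induction medium. Eight concentrations, top 100 uM, half-log steps, 0.5% DMSO vehicle; fits in both directions versus DMSO.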

Broad substrate specificity ATP-binding cassette transporter ABCG2 (Homo sapiens), sequence (Q9UNQ0 whole entry, looked up): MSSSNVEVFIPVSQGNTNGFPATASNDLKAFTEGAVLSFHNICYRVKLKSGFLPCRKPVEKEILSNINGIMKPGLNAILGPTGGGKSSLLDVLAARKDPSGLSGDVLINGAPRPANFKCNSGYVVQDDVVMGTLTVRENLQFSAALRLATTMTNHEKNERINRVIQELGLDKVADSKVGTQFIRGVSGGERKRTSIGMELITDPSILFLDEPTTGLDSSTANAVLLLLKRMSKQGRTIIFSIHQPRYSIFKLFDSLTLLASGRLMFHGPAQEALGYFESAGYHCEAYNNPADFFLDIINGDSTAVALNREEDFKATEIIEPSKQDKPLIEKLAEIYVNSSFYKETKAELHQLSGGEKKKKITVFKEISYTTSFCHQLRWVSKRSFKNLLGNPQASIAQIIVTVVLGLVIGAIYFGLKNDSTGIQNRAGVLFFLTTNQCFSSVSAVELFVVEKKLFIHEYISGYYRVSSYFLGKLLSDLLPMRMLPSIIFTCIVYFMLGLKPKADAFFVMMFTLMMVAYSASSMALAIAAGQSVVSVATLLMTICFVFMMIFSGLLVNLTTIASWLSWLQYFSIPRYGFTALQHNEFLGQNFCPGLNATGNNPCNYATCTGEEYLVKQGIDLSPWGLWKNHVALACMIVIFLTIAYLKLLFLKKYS
Apoptosis regulator Bcl-2 (Homo sapiens), sequence (P10415 whole entry, looked up): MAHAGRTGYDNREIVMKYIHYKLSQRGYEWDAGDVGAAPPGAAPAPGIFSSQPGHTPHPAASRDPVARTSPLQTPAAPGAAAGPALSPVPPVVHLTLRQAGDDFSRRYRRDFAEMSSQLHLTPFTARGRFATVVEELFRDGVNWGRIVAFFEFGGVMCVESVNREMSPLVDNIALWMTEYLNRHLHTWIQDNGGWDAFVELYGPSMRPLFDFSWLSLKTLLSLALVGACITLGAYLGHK
Caspase-3 (Homo sapiens), sequence (P42574 whole entry, looked up): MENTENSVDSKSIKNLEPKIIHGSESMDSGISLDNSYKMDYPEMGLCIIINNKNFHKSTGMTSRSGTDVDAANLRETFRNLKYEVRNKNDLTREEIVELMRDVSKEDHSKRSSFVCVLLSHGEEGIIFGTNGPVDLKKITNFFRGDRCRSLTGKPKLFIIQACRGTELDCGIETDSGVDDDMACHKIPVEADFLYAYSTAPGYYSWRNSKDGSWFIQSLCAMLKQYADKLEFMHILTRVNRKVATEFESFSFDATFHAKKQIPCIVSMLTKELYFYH
Cytochrome P450 2C19 (Homo sapiens), sequence (P33261 whole entry, looked up): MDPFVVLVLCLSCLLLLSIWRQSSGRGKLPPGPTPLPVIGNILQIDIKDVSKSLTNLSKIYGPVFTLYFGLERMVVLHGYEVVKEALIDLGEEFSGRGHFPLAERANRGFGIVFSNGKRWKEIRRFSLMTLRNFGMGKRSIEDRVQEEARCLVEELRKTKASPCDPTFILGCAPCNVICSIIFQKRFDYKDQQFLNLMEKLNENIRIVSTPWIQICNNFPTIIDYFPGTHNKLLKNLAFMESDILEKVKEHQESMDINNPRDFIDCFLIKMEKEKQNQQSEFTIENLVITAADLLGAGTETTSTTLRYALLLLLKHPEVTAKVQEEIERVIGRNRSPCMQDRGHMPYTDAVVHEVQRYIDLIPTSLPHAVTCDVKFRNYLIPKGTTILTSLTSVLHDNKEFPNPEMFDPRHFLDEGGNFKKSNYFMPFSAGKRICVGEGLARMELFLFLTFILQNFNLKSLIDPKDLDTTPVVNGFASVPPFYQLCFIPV

On to `CCCOC(=O)c1ccc(C(=O)OCCC)nc1`, for which the call in assay [1], in [2], in assay [3], in [4], in assay [5] and in assay [6] was inactive. In addition, the outcome in assay [7], in [8], in assay [9], in assay [10], in assay [11] and in assay [12] was inactive. Besides, the result in [13], in [14], in assay [16], in assay [17] and in [18] was inactive. For the same compound, the concentration at half-maximal activity (AC50) in [15] is 50 µM (active).
Take `CSC(=O)c1cccc2nnsc12`: the result in assay [1], in [2], in assay [3], in assay [4], in [5] and in [6] was inactive. Moreover, the call in [7], in assay [8], in [9], in assay [10], in [11] and in [12] was inactive. The compound was classed as inactive in [13], in [14], in [15], in assay [16], in assay [17] and in assay [18].
With `CCOC(=O)C(C)Oc1ccc(Oc2nc3ccc(Cl)cc3o2)cc1` (stereo not given), the compound was classed as inactive in assay [2], in assay [3], in [4], in [5], in [6] and in assay [7]. The compound was classed as inactive in [8], in [9], in assay [10], in [12], in [19] and in [13]. Besides, the outcome in [14], in assay [15], in assay [20] and in assay [18] was inactive. Moreover, the half-maximal activity concentration (AC50) was 11.5 µM (active) in assay [11], 3.22 µM (active) in assay [16] and 14 µM (active) in [17].
In the case of `CCCCCCC(C)OC(=O)COc1nc(F)c(Cl)c(N)c1Cl` (stereo not given), the call in [1], in assay [2], in assay [3], in assay [4], in assay [5] and in assay [6] was inactive. Moreover, the compound was called inactive in assay [7], in assay [8], in assay [9], in assay [10], in assay [11] and in assay [12]. The result in assay [13], in [14], in assay [15], in [20], in assay [17] and in assay [18] was inactive. For the same compound, in [16], the AC50 was 50 µM (active).
As to `COC(=O)c1ccccc1C(=O)O`, the result in [1], in assay [2], in assay [3], in assay [4], in assay [5] and in assay [6] was inactive. The result in assay [7], in assay [8], in assay [9], in [10], in assay [11] and in assay [12] was inactive. Further, the compound was classed as inactive in assay [13], in assay [14], in assay [15], in assay [16], in assay [17] and in [18].
Take `O=C(O)c1ccccc1`: the compound was classed as inactive in [2], in assay [3], in assay [4], in assay [5], in assay [6] and in assay [7]. The result in assay [8], in assay [9], in assay [10], in assay [11], in assay [12] and in assay [19] was inactive. Moreover, the result in [13], in assay [14], in [15], in [16], in assay [17] and in [18] was inactive.

What is called AC50 is the concentration at which the activity in the assay is half-maximal.
